Here are results for 13 compounds from PubChem BioAssay (Tox21).

Assay [1] addresses Thyrotropin-releasing hormone receptor (Homo sapiens) (UniProt P34981). Put plainly: qHTS assay to identify small molecule agonists of the thyrotropin-releasing hormone receptor (TRHR) signaling pathway (AID 1346891; calls by dose curve;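 note: HEK293 cells expressing TRHR with calcium dye readout; series mostly up to about 58 µM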). The procedure, abridged:
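HEK293/TRHR cells, 1500 per well, 18 h 37 °C; Ca dye 2 h 37 °C; pin-tool compound addition (agonist mode); kinetic fluorescence 3 min, 1 s reads; 15 concentrations, triplicate.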

Assay [2] is described as follows: Human pregnane X receptor (PXR) small molecule agonists, qHTS cell viability counter screen (AID 1346977). Note: nearly all actives have a fitted effect of over 50% in size. Note: potency is the fitted concentration of half-maximal effect. In a few lines:
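Fluorescence read-out (CellTiter-Fluor) of viability in PXR-Luc HepG2 cells, multiplexed with the luciferase agonist read. Compounds in DMSO added after 5hr plating; 24hr total exposure at 37C, 5% CO2.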
For orientation: qHTS replaces the single test concentration by a dilution series.

A short description of assay [3]: Caspase-3/7 induction in HepG2 cells by small molecules, qHTS assay (AID 1346978). Note: nearly all actives have a fitted effect of over 15% in size. In a few lines: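 Wild-type HepG2 cells (2,000/well) were settled 5 h at 37 C, 5% CO2, then exposed to compounds in DMSO for 17 h. Caspase-3/7 activity was read by luminescence 30 min after adding Caspase-Glo 3/7 reagent at room temperature.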
Assay [4] is described as follows: Caspase-3/7 induction in CHO-K1 cells by small molecules, qHTS cell viability counter screen (AID 1346979). Note: nearly all actives have a fitted effect of over 35% in size. Note: potency is the fitted concentration of half-maximal effect. In a few lines: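 CHO-K1 wt, 1,500 cells/well; 5hr pre-incubation 37C/5% CO2; compound pin transfer (DMSO); 16hr exposure; CellTiter-Fluor added, 1hr, fluorescence read.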
Assay [5] can be described thus: Caspase-3/7 induction in CHO-K1 cells by small molecules, qHTS assay (AID 1346980). Note: nearly all actives have a fitted effect of over 15% in size. In a few lines:
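Wild-type cells were seeded at 1,500 per well and settled 5 hr at 37 C, 5% CO2, then exposed to DMSO-dissolved compounds for 17 hr. Caspase-Glo 3/7 reagent was added, and luminescence was read after 30min at room temperature.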

The target in assay [6] is Nuclear receptor subfamily 1 group I member 2 (Homo sapiens) (UniProt O75469). Put plainly: Human pregnane X receptor (PXR) small molecule agonists, qHTS assay (AID 1346982). Note: nearly all actives have a fitted effect of over 35% in size. Note: potency is the fitted concentration of half-maximal effect. In a few lines: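 Cells: HepG2 stably carrying PXR-Luc. Medium held 5% charcoal-stripped FBS. Compounds in DMSO added after 5 hr plating, incubated 24 hr, then luminescence quantified with ONE-Glo.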
Chain of Nuclear receptor subfamily 1 group I member 2 (Homo sapiens) (O75469 whole entry, looked up): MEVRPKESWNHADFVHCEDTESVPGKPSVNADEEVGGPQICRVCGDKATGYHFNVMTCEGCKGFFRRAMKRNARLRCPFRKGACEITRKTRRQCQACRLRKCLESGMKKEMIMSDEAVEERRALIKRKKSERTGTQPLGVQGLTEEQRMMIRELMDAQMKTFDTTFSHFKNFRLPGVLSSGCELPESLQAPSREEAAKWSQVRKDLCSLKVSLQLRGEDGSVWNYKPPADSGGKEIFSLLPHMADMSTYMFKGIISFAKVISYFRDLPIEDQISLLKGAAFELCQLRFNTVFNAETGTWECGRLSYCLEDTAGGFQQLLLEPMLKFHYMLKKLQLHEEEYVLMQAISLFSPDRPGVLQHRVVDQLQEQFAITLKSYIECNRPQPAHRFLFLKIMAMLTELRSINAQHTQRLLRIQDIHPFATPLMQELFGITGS

For assay [7], the target named is Cytochrome P450 2D6 (Homo sapiens) (UniProt P10635). Put plainly: Cytochrome P450 Family 2 Subfamily D Member 6 (CYP2D6) small molecule antagonists: luciferase reporter qHTS assay (AID 1671196). Note: nearly all actives have a fitted effect of over 50% in size. Note: potency is the fitted concentration of half-maximal effect. The procedure, abridged: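 Enzyme and proluciferin substrate were first combined with test chemical for 10 min at room temperature. Adding NADPH regeneration solution started a 1 h reaction, stopped with luciferin detection reagent and read by luminescence 20 min later.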
Chain of Cytochrome P450 2D6 (Homo sapiens) (P10635 whole entry, looked up): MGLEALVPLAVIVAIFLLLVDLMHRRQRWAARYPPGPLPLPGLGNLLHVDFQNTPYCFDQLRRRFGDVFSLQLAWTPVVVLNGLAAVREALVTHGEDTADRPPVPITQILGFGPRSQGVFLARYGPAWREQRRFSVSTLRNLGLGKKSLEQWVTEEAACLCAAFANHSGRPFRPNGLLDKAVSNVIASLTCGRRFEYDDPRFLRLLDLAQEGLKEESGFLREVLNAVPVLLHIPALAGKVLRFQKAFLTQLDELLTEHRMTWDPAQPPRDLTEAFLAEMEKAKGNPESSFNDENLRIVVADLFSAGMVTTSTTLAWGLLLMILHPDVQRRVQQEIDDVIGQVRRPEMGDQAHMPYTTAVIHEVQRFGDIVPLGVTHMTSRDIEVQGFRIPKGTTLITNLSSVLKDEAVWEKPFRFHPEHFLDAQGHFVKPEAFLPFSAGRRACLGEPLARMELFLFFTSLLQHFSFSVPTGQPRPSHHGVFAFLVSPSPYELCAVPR
On the technique in general: A reporter such as luciferase makes a cellular process visible.

For assay [8], the target named is Cytochrome P450 2C9 (Homo sapiens) (UniProt P11712). Put plainly: Cytochrome P450 Family 2 Subfamily C Member 9 (CYP2C9) small molecule antagonists: luciferase reporter qHTS assay (AID 1671198). Note: nearly all actives have a fitted effect of over 50% in size. Note: potency is the fitted concentration of half-maximal effect. In a few lines: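 CYP2C9 activity was measured with a P450-Glo proluciferin substrate. Enzyme–substrate mix was held with compound for 10 min at room temperature, then NADPH regeneration solution was added for 1 h at 37C. Luciferin product was read as luminescence.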
Chain of Cytochrome P450 2C9 (Homo sapiens) (P11712 whole entry, looked up): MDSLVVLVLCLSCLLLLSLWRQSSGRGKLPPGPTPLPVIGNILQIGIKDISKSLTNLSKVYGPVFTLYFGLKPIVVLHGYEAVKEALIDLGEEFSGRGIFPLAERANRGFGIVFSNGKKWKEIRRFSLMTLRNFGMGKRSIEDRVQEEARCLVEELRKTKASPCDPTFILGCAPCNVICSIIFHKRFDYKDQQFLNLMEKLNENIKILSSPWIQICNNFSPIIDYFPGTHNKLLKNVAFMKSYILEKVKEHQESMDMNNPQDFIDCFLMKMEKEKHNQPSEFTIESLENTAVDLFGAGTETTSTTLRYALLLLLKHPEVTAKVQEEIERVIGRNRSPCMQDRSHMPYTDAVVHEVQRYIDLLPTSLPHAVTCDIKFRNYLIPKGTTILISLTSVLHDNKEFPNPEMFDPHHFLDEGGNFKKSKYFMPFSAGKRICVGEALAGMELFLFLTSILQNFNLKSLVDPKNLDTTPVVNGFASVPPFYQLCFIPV

The target of assay [9] is Cytochrome P450 1A2 (Homo sapiens) (UniProt P05177). Kind of assay: Cytochrome P450 Family 1 Subfamily A Member 2 (CYP1A2) small molecule antagonists: luciferase reporter qHTS assay (AID 1671199). Note: nearly all actives have a fitted effect of over 50% in size. Note: potency is the fitted concentration of half-maximal effect. In a few lines: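 Compounds were incubated with CYP1A2 and a luminogenic proluciferin substrate for 10 min at room temperature before the reaction was started with NADPH regeneration solution. After 1 h, detection reagent was added and light output, proportional to CYP activity, was recorded.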
Chain of Cytochrome P450 1A2 (Homo sapiens) (P05177 whole entry, looked up): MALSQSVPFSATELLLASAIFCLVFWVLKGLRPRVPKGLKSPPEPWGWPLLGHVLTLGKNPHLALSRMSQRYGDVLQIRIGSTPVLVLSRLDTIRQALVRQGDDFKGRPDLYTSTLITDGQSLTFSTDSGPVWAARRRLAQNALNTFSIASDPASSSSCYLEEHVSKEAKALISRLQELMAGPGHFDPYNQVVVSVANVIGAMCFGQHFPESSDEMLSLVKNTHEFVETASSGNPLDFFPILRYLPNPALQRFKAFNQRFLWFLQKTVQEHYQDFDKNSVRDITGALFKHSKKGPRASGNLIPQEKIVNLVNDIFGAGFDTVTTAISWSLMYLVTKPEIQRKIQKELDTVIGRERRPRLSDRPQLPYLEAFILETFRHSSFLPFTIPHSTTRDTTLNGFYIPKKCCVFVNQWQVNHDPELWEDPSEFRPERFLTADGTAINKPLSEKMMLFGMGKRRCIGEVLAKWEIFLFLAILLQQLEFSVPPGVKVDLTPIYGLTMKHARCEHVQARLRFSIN

Assay [10] has as its target Voltage-gated inwardly rectifying potassium channel KCNH2 (Homo sapiens) (UniProt Q12809). Kind of assay: Human Ether-a-go-go-Related Gene (hERG) channel small molecule antagonists: fluorescence cell-based qHTS assay (AID 1671200). The procedure, abridged: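 Read-out: thallium influx as a surrogate for potassium, tracked as fluorescence (480 nm ex/540 nm em) every second for 2 min after Stimulus Buffer addition in dye-loaded hERG-U2OS cells.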
(hERG is a cardiac potassium channel; its block is linked to QT prolongation.)

Assay [11] concerns the target Cytochrome P450 3A4 (Homo sapiens) (UniProt P08684). Put plainly: Cytochrome P450 Family 3 Subfamily A Member 4 (CYP3A4) small molecule antagonists: luciferase reporter qHTS assay (AID 1671201). Note: nearly all actives have a fitted effect of over 50% in size. Note: potency is the fitted concentration of half-maximal effect. The procedure, abridged: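 Luminescent readout (RLU) proportional to CYP3A4 activity, from luciferin generated off a proluciferin substrate. Enzyme–substrate mix plus compound 10 min at room temp, NADPH regeneration 1 h, detection reagent 20 min.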

For assay [12], the target named is Cytochrome P450 2C19 (Homo sapiens) (UniProt P33261). Kind of assay: Cytochrome P450 Family 2 Subfamily C Member 19 (CYP2C19) small molecule antagonists: luciferase reporter qHTS assay (AID 1671197). Note: nearly all actives have a fitted effect of over 65% in size. Note: potency is the fitted concentration of half-maximal effect. In a few lines: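 First, compounds are pinned into enzyme-substrate mix and held 10 min at room temperature. Second, NADPH regeneration solution is added and plates incubate 1 h at 37C. Third, detection reagent is added and luminescence read after 20 min.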
Chain of Cytochrome P450 2C19 (Homo sapiens) (P33261 whole entry, looked up): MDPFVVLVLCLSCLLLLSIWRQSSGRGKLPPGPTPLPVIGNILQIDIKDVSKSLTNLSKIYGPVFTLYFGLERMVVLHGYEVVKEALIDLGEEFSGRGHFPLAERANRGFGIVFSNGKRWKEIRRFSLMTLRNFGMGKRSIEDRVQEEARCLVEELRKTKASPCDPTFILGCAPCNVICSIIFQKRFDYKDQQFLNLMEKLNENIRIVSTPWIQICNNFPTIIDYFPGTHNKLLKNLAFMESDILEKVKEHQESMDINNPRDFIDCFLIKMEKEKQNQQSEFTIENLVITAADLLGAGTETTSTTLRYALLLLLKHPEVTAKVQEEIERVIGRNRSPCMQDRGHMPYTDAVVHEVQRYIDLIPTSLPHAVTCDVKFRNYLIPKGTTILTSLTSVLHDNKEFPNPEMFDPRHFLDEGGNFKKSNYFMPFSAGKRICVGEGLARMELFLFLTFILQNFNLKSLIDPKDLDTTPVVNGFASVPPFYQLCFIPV

The nature of assay [13]: Caspase-3/7 induction in HepG2 cells by small molecules, qHTS cell viability counter screen (AID 1346981). Note: series mostly up to about 92 µM; nearly all actives have a fitted effect of over 30% in size. The procedure, abridged: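 Cell viability is measured as a cytotoxicity counter screen alongside the Caspase-Glo 3/7 readout in identical wells. Wild-type HepG2 cells are treated with test compounds for 16 hr at 37 C before CellTiter-Fluor addition and a 1-hr incubation.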

A number with no mark means an inactive call. Records with an inconclusive call do not appear. Activity calls are given as the source filed them. Unless noted, calls come from the whole dose curve; as a rule, active = well fitted curve in the direction sought with a large enough effect in the repeat runs; inconclusive = weak or mixed curves; inactive = no such curve, though single readings can be large; an effect the other way counts as inactive or inconclusive.

Chain of Voltage-gated inwardly rectifying potassium channel KCNH2 (Homo sapiens) (Q12809 whole entry, looked up): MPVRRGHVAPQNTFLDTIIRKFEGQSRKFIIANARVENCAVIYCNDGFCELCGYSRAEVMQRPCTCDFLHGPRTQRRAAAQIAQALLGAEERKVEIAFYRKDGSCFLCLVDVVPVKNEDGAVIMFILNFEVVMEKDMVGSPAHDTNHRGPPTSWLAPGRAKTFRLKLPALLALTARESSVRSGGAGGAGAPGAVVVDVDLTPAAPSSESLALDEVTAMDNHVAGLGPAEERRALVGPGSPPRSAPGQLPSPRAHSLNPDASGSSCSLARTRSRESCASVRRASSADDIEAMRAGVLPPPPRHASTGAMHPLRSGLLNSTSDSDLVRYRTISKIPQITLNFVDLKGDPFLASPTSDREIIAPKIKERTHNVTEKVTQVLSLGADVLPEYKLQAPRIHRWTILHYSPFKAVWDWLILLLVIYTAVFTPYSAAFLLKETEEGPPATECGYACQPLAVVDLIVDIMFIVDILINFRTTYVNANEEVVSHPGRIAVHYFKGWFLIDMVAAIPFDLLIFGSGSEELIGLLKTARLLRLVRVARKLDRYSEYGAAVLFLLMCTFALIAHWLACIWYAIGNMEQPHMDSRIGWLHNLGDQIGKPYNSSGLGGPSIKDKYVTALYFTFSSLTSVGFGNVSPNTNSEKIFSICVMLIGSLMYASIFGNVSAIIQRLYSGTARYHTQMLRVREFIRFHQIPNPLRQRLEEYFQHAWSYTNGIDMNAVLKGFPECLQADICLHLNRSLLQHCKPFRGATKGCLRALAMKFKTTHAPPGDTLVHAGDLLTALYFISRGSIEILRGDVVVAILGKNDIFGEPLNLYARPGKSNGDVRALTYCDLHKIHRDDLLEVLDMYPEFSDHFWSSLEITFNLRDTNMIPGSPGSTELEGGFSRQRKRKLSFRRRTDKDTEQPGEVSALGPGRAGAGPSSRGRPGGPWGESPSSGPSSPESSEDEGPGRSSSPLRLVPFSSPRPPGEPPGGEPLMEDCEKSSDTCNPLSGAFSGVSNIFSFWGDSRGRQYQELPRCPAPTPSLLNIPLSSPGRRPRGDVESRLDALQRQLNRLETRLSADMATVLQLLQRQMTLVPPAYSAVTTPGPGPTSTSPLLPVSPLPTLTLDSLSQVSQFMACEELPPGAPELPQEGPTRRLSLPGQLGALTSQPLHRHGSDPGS
Chain of Thyrotropin-releasing hormone receptor (Homo sapiens) (P34981 whole entry, looked up): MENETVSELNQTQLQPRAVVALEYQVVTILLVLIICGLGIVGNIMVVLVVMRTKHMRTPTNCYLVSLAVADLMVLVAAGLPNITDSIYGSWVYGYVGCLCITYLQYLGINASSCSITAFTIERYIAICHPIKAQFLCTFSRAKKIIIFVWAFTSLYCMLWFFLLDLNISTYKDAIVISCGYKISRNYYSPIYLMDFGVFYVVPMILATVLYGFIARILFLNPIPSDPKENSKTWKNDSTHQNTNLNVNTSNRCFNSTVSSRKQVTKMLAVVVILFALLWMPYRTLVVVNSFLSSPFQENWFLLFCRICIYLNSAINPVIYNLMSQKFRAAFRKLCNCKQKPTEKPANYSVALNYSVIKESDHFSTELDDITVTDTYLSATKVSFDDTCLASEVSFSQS
Chain of Cytochrome P450 3A4 (Homo sapiens) (P08684 whole entry, looked up): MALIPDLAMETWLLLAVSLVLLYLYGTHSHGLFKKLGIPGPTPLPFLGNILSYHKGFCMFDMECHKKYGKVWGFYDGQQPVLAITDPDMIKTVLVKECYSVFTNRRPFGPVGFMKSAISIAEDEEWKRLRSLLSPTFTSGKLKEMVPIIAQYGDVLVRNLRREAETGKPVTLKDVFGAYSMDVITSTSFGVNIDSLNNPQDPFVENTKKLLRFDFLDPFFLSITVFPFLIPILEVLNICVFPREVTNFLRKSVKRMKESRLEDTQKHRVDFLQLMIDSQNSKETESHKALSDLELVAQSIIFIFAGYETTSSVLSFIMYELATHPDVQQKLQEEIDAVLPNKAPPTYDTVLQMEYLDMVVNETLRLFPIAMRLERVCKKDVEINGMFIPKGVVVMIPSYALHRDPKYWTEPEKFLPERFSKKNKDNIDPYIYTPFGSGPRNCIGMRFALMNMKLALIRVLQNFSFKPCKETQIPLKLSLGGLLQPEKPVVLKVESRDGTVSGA

As for `CCC(C(=O)OCCN(CC)CC)c1ccccc1` (stereo not drawn), the Potency result in assay [1], in assay [2], in assay [3], in [4], in [6] and in assay [8] was “inactive” throughout. Moreover, the Potency entry in [10] and in assay [11] was “inactive” in each case. Moreover, in [5], the outcome was inactive. The figures for the Potency in [7] and in assay [9] were 3.09 µM (active) and 11.5 µM (active), respectively.
`Fc1ccccc1[C@@H](F)COC1CCC(Nc2ncnc3[nH]ncc23)CC1` (stereo partly drawn): the Potency result in [1], in assay [3], in [6], in assay [9], in assay [10] and in assay [11] was “inactive” throughout. Moreover, the Potency in [2] is 27.3 µM (active); in [4], 30.6 µM (active); in assay [12], 79.6 µM (active); in assay [8], 31.7 µM (active). Also, the call in assay [5] was inactive.
As for `COc1ccc(C(=O)c2cccc(O)c2)c(OC)c1`, the Potency result in assay [1], in assay [2], in [3], in assay [4], in [7] and in assay [8] was “inactive” in each case. The Potency result in [10] is “inactive”. In addition, the call in [5] was inactive. Also, the Potency in [6] was 61 µM (active); in assay [12], 3.55 µM (active); in assay [11] it was 31.7 µM (active).
For the compound `CC(=N\O)/C(C)=N/O`, the Potency result in [1], in assay [2], in assay [3], in [4], in [13] and in [6] was “inactive” each time. The Potency entry in [8], in [10] and in [11] was “inactive” in each case. The compound was classed as inactive in [5]. Also, in assay [9], the Potency was 35.6 µM (active).
Regarding `CC(N)CN` (stereo not drawn), the Potency result in [1], in assay [2], in [3], in assay [4], in assay [13] and in assay [6] was “inactive” each time. The Potency result in assay [9], in [10] and in assay [11] was “inactive” each time. For the same compound, the outcome in assay [5] was inactive. Further, the Potency in assay [12] is 60.5 µM (active).
For `C[Si](NC1CCCCC1)(NC1CCCCC1)NC1CCCCC1`, the Potency result in [1], in assay [2], in assay [3], in [4], in assay [13] and in assay [6] was “inactive” each time. The Potency entry in assay [10] is “inactive”. Besides, the outcome in [5] was inactive.
With `C=CC(=C)CCCC(C)(C)OC(C)=O`, the Potency entry in [1], in assay [2], in assay [3], in [4], in assay [6] and in [7] was “inactive” in each case. For the same compound, the Potency result in [12], in [8], in assay [10] and in assay [11] was “inactive” throughout. The result in assay [5] was inactive.
With `O=S(=O)(c1ccccc1)c1ccc(Cl)cc1`, the Potency entry in [1], in assay [2], in [3], in assay [4], in [13] and in [8] was “inactive” throughout. In addition, the Potency result in assay [10] and in [11] was “inactive” each time. For the same compound, the result in [5] was inactive. The values for the Potency in assay [6], in [12] and in assay [9] were 30.6 µM (active), 3.99 µM (active) and 44.8 µM (active), respectively.
Regarding `CC#N`, the Potency result in assay [1], in [2], in assay [3], in [4], in assay [13] and in assay [6] was “inactive” throughout. Moreover, the Potency entry in [7], in [12], in [8], in assay [9], in [10] and in [11] was “inactive” throughout.
As to `CC1=C(C=O)C(C)(C)CCC1`, the Potency entry in [1], in assay [2], in assay [3], in [4], in assay [7] and in assay [9] was “inactive” throughout. Besides, in assay [10], the Potency entry is “inactive”. Besides, the Potency in assay [6] was 27.3 µM (active).
Turning to `CC1(C)C2=CCCC(C)(C)[C@]23CC[C@H]1C3`, the Potency entry in [1], in assay [2], in assay [3], in assay [4], in assay [13] and in assay [7] was “inactive” throughout. The Potency result in [10] was “inactive”. Also, the Potency is 54.5 µM (active) in [6] and 79.6 µM (active) in [8].
In the case of `Cc1cc(O)c2c(O)c3c(O)cccc3cc2c1`, the Potency entry in assay [1], in assay [2], in assay [3], in assay [13], in assay [7] and in assay [10] was “inactive” each time. For the same compound, the outcome in [5] was inactive. The Potency in [6] was 11.9 µM (active); in [12], 4.36 µM (active); in [8], 4.9 µM (active).
As for `CCN(Cc1cccc(S(=O)(=O)O)c1)c1ccc(C(=C2C=CC(=[N+](CC)Cc3cccc(S(=O)(=O)[O-])c3)C=C2)c2ccccc2)cc1`, the Potency entry in [1], in [2], in assay [3], in assay [6], in assay [9] and in assay [10] was “inactive” each time. In addition, the compound was called inactive in assay [5]. Also, the Potency in assay [8] is 28 µM (active).
